# Values joined by “and” are separate entries in the source; they are usually repeats but may differ in a detail not shown here. Equal values may be shown once. Some compounds were tested as several samples or in several runs, with calls that do not always agree. Active and inactive are the calls of the source. Unless noted, how the calls were made is not given here.
# How the values were obtained:
# [1] = system: Wnt5a (protein binding on small-molecule microarray); experiment: Wnt5a binders on small-molecule microarray, primary screen, biophysical, 635/667 nm fluorescence (AID 1142); conditions: 635 nm fluorescence, higher = more signal;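 further: fluorescence read at 667 nm with signal to noise per printed feature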
# [2] = cell viability in Huh7 cells, primary screen, cytotoxicity control for HCV replication inhibitor project, CellTiter-Glo luminescence, basal, 48 h (AID 1143); conditions: Huh7 HCV replicon, higher = more signal, called active from +8 up or from −8 down;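 further: Huh7 hepatoma cells carrying a hepatitis C replication reporter with no stimulus; test concentration not given here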
# [3] = P. aeruginosa biofilm formation inhibitors, primary screen, PAO1 strain, BacTiter-Glo luminescence, LB-PBS (AID 1144); conditions: 12 h, higher = more signal
# [4] = CREB reporter modulators without forskolin, primary screen, cell-based, PC12, CRE-LacZ reporter, unstimulated (AID 1145); conditions: no forskolin, luminescence, 4.5 h, higher = more signal, called active from +8 up or from −8 down
# [5] = CREB reporter modulators under forskolin, primary screen, cell-based, PC12, CRE-LacZ reporter, forskolin-stimulated (AID 1146); conditions: luminescence, 4.5 h, higher = more signal, called active from +8 up or from −8 down;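 further: PC12 cells with 6xCRE LacZ reporter stimulated by forskolin 10 µM; beta-galactosidase reporter signal reflecting CREB driven transcription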
# [6] = target: Streptavidin (Streptomyces avidinii) (UniProt P22629); experiment: streptavidin binders on small-molecule microarray, primary screen, artefact control for SMM compound annotation, biophysical, 635/667 nm fluorescence (AID 1147); conditions: streptavidin binding, higher = more signal;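 further: signal reflects streptavidin binding to arrayed compounds as a control protein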
# Sequence of Streptavidin (Streptomyces avidinii) (P22629 whole entry, looked up): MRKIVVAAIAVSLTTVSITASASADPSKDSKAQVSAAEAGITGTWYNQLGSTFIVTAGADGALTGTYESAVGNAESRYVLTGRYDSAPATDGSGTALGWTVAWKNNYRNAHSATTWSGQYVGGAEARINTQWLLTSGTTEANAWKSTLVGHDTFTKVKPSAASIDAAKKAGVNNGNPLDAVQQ
# [7] = small-molecule binders of probe aInhba, primary screen, biochemical, small-molecule microarray, 635/667 nm fluorescence (AID 1148); conditions: higher = more signal;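 further: score merges 667nm spot fluorescence with signal-to-noise for antibody binding to printed compounds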
# Torsin-1A (Homo sapiens) [8] = target: Torsin-1A (Homo sapiens) (UniProt O14656); experiment: torsin A binders from cell lysate, primary screen, small-molecule microarray, wild-type, 635/667 nm (AID 1149); conditions: COS7 hTOR1A-WT lysate, 635 nm fluorescence, higher = more signal
# Sequence of Torsin-1A (Homo sapiens) (O14656 whole entry, looked up): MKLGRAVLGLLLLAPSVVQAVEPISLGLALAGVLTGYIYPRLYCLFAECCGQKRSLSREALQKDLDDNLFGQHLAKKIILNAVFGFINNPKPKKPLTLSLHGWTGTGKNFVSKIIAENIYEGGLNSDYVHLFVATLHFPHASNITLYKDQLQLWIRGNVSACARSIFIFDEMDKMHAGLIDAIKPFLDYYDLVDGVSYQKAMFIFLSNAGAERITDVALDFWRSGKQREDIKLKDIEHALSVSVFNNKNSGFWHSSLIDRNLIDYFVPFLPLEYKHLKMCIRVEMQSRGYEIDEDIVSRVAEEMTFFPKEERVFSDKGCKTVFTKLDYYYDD
# Torsin-1A (Homo sapiens) [9] = target: Torsin-1A (Homo sapiens) (UniProt O14656); experiment: small-molecule binders of mutant TOR1A in lysate, primary screen, cell lysate, small-molecule microarray, COS7 lysate, 635/667 nm fluorescence (AID 1150); conditions: COS7 hTOR1A mutant lysate, 635 nm fluorescence, higher = more signal;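 further: score pools 667 nm emission and signal to noise measuring lysate protein binding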
# [10] = system: Sonic hedgehog protein (Shh); experiment: small-molecule binders of Shh protein, primary screen, biochemical, small-molecule microarray, 635/667 nm fluorescence (AID 1151); conditions: small-molecule microarray binding, 635 nm fluorescence; higher = more signal;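 further: Shh protein binding to compounds spotted on small-molecule microarray slides; score combines spot fluorescence intensity with signal-to-noise across triplicate slides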
# [11] = E. coli DRC41 culture turbidity changes, primary screen, E. coli filamentation inducer project, strain DRC41, OD650, 48 h (AID 1152);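 further: E. coli MC1000 strain DRC41 lacking acrAB efflux pump and sulA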; conditions: E. coli DRC41 (acrAB sulA), higher = more signal, called active from +8 up or from −8 down
# [12] = small-molecule binders of probe aLefty1, primary screen, biochemical, small-molecule microarray, 635/667 nm fluorescence (AID 1153); conditions: higher = more signal;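 further: score merges spot fluorescence with signal-to-noise ratio from the scanned slide images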
# [13] = PSAC antagonists in infected red cells, primary screen, cell-based, P. falciparum Indochina, OD700, 1 h (AID 1154); conditions: P. falciparum Indochina infected RBC osmotic lysis, higher = more signal, called active from +8 up or from −8 down
# [14] = PSAC antagonists in infected red cells, primary screen, cell-based, P. falciparum Indochina, OD700, 2 h (AID 1155);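 further: lysis reports solute entry through the parasite surface anion channel PSAC; channel blockers reduce lysis of infected cells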; conditions: P. falciparum Indochina infected erythrocytes, osmotic lysis OD700; higher = more signal, called active from +8 up or from −8 down
# [15] = osmotic lysis modulators in infected erythrocytes, primary screen, PSAC antagonist project, cell-based, P. falciparum Indochina, OD700, 3 h (AID 1156); conditions: higher = more signal, called active from +8 up or from −8 down
# [16] = PSAC antagonists in infected red cells, primary screen, cell-based, P. falciparum Indochina, OD700, 18 h (AID 1157); conditions: P. falciparum Indochina infected erythrocytes, osmotic lysis OD700, 18 h; higher = more signal, called active from +8 up or from −8 down
# [17] = modulators of S6 phosphorylation in cells, primary screen, cell-based, A549, cytoblot, luminescence, serum-stimulated (AID 1158); conditions: A549 phospho-S6 cytoblot, 5 h, higher = more signal;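 further: serum-stimulated A549 lung adenocarcinoma cells; signal is phosphorylated S6 detected by cytoblot immunostaining with HRP secondary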
# [18] = target: NADPH oxidase 2 (Homo sapiens) (UniProt P04839); experiment: NOX2-dependent H2O2 signal modulators, primary screen, NOX inhibitor project, cell-based, HEK293-NOX2, PMA-stimulated, Amplex Red fluorescence (AID 1159); conditions: 45 min, higher = more signal, called active from +8 up or from −8 down; further: test concentration not given here
# Sequence of NADPH oxidase 2 (Homo sapiens) (P04839 whole entry, looked up): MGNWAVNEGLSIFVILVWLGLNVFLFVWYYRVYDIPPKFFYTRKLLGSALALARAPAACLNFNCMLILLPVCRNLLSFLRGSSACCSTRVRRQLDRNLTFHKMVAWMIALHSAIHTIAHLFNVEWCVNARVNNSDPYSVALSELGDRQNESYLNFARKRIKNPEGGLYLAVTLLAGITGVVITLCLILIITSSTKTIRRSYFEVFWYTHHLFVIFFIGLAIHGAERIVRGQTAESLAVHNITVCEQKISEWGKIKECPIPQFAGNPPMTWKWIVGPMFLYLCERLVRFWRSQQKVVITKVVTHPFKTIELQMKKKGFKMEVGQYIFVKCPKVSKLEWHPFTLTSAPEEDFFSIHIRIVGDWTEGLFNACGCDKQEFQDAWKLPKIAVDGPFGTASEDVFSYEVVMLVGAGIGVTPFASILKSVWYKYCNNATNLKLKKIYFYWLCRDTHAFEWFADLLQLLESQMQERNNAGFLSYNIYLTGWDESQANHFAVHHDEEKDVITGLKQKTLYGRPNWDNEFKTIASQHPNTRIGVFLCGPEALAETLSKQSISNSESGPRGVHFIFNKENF
# [19] = target: NADPH oxidase 4 (Homo sapiens) (UniProt Q9NPH5); experiment: NOX4-dependent H2O2 signal modulators, primary screen, NOX inhibitor project, cell-based, HEK293-NOX4, tetracycline-induced, Amplex Red fluorescence (AID 1160); conditions: 45 min, higher = more signal, called active from +8 up or from −8 down
# Sequence of NADPH oxidase 4 (Homo sapiens) (Q9NPH5 whole entry, looked up): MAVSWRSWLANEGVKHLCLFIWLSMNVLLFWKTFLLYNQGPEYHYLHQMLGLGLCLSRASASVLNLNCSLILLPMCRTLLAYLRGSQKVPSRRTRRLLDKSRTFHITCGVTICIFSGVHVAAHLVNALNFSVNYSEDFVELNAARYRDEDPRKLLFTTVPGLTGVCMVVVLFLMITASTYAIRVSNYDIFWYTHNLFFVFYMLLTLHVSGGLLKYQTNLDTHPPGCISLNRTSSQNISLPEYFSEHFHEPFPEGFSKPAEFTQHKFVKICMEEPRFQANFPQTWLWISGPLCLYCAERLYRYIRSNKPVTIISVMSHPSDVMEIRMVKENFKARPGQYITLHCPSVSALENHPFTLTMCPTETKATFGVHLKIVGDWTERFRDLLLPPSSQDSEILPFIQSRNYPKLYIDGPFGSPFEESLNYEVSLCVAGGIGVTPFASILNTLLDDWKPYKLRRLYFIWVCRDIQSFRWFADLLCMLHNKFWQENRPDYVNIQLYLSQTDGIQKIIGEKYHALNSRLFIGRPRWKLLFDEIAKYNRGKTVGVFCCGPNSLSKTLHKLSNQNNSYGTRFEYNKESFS
# [20] = target: NADPH oxidase 5 (Homo sapiens) (UniProt Q96PH1); experiment: NOX5-dependent H2O2 signal modulators, primary screen, NOX inhibitor project, cell-based, HEK293-NOX5, Amplex Red fluorescence (AID 1161); conditions: HEK293-NOX5, ionomycin, 45 min, higher = more signal
# Sequence of NADPH oxidase 5 (Homo sapiens) (Q96PH1 whole entry, looked up): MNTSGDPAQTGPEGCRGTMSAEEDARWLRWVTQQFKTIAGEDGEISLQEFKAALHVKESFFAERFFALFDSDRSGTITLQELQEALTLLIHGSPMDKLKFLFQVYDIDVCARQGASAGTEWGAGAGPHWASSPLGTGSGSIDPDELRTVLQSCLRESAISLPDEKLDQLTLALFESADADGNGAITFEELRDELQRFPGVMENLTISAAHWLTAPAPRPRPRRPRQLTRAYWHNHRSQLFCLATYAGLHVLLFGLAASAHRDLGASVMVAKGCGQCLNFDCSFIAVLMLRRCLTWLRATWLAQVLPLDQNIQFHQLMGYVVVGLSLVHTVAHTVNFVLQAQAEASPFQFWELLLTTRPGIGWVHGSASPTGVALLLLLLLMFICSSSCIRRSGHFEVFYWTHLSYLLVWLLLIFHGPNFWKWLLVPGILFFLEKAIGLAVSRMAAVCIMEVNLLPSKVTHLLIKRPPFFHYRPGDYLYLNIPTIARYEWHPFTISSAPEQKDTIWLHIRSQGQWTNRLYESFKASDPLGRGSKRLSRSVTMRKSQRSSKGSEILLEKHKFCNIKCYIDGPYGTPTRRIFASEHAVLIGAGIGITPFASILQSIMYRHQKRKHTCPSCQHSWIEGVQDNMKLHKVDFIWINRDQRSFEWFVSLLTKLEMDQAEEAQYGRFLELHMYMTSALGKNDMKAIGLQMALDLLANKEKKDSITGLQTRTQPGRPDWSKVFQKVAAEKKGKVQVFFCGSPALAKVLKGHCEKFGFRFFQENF
Compound,composite z-score [1],z-score [2],z-score [3],z-score [4],z-score [5],composite z-score [6],composite z-score [7],composite z-score (Torsin-1A (Homo sapiens) [8]),composite z-score (Torsin-1A (Homo sapiens) [9]),composite z-score [10],z-score [11],composite z-score [12],z-score [13],z-score [14],z-score [15],z-score [16],z-score [17],z-score [18],z-score [19],z-score [20]
C=CCN(C(=O)C(c1cccs1)N(C(=O)/C=C\C(=O)O)c1c(Cl)cccc1CO)c1ccc(OC)cc1 (stereo not given),-0.57 and -0.644,-0.266 (inactive) and 0.28 (inactive),0.894 (inactive),-0.895 (inactive) and -0.346 (inactive),-0.569 (inactive) and 0.595 (inactive),-1.33 and -0.327,-0.336 and -0.0209,-2.86 and -0.746,-1.96 and -2.42,-1.64 and -0.676,1.42 (inactive) and -0.536 (inactive),0.188 and 0.207,-0.363 (inactive) and 2.52 (inactive),-1.53 (inactive) and 0.102 (inactive),-0.806 (inactive) and -0.455 (inactive),-1.39 (inactive) and 0.0841 (inactive),0.312 and 0.429,-0.102 (inactive) and -0.012 (inactive),-1.08 (inactive) and -1.05 (inactive),0.145 and 0.141
CCOC(=O)c1ccc(NC(=O)O[C@H]2[C@H](OC(=O)Nc3ccccc3)[C@@H](OC(=O)Nc3ccccc3)[C@@H](OC)O[C@@H]2CO)cc1,0.493 and 0.437,-4.44 (inactive) and -4.14 (inactive),0.0469 (inactive) and -1.32 (inactive),1.55 (inactive) and -0.552 (inactive),-1.38 (inactive) and -1.61 (inactive),1.64 and 0.53,0.333 and 0.0982,1.19 and 0.89,0.556 and 0.56,0.955 and 1.97,-1.16 (inactive) and -0.655 (inactive),0.507 and 0.394,5.55 (inactive) and 14.7 (active),1.05 (inactive) and 2.32 (inactive),0.199 (inactive) and 1.28 (inactive),0.764 (inactive) and 0.888 (inactive),0.139 and 0.0102,0.0131 (inactive) and -4.33 (inactive),-0.578 (inactive) and -1.01 (inactive),-0.851 and -1.69
COC(=O)CC=C[C@@H](C)[C@@H](CO)NS(=O)(=O)c1ccc(C)cc1,0.234 and 0.125,0.577 (inactive) and -0.18 (inactive),0.773 (inactive) and -0.379 (inactive),1.1 (inactive) and 0.288 (inactive),-0.196 (inactive) and -0.693 (inactive),-0.183 and 0.469,-0.05 and 0.0248,0.448 and 0.478,0.32 and 1.08,0.759 and 1.44,-0.242 (inactive) and 0.0668 (inactive),-0.0971 and -0.148,-0.577 (inactive) and 5.54 (inactive),-0.08 (inactive) and 1.47 (inactive),0.245 (inactive) and 0.644 (inactive),-0.145 (inactive) and 1.05 (inactive),-0.244 and 0.392,-0.132 (inactive) and 0.154 (inactive),-0.00804 (inactive) and 0.453 (inactive),-0.00181 and 0.301
C=C[C@@H](C)[C@@H](O)c1ccc(OCCO)cc1,-1.29 and -1.06,-0.295 (inactive) and -0.245 (inactive),-0.828 (inactive) and -0.12 (inactive),0.105 (inactive) and 1.46 (inactive),-0.466 (inactive) and -0.637 (inactive),-1.1 and -0.908,-0.312 and -0.213,-3.3 and -3.39,-2.66 and -2.95,-1.39 and 0.319,0.155 (inactive) and 1.8 (inactive),-0.237 and -0.102,1.23 (inactive) and 0.481 (inactive),0.568 (inactive) and -0.311 (inactive),0.321 (inactive) and -0.929 (inactive),0.281 (inactive) and -0.873 (inactive),0.0021 and 0.856,-0.228 (inactive) and -0.985 (inactive),-0.115 (inactive) and -0.247 (inactive),-0.0389 and -0.521
COC(=O)C1=C(C)N(Cc2ccccc2)C2=C(C(C)=O)[C@H](c3ccccc3)[C@@](O)(C(=O)OC)C(=O)N2[C@@H]1c1ccccc1,0.142 and -0.0685,-0.912 (inactive) and -3.17 (inactive),-1.5 (inactive),1.1 (inactive) and 0.916 (inactive),-0.213 (inactive) and -0.284 (inactive),0.499 and -0.212,0.105 and -0.171,0.576 and -0.313,0.9 and -0.211,0.686 and 0.16,0.363 (inactive) and -0.426 (inactive),-0.0908 and -0.118,1.65 (inactive) and 0.383 (inactive),0.441 (inactive) and -0.0277 (inactive),1.2 (inactive) and -1.16 (inactive),0.419 (inactive) and -0.175 (inactive),0.582 and 3.5,2.34 (inactive) and -3.45 (inactive),0.687 (inactive) and 0.321 (inactive),0.784 and 0.53
COc1ccc(O[C@H]2C=C[C@@H](c3ccccc3)O[C@@H]2COC(=O)CCC(C)=NO[C@H](C)c2cn([C@H](CO)Cc3ccccc3)nn2)cc1,0.205 and -0.274,-1.93 (inactive) and -1.7 (inactive),0.916 (inactive) and 1.05 (inactive),2.66 (inactive) and 1.53 (inactive),1.83 (inactive) and 0.775 (inactive),0.379 and 2.03,0.344 and 0.104,0.362 and 0.702,0.127 and 0.463,0.372 and 1.69,0.756 (inactive) and 0.0906 (inactive),0.273 and -0.553,14.1 (active) and 13.6 (active),1.6 (inactive) and 2.16 (inactive),2.07 (inactive) and 1.09 (inactive),0.711 (inactive) and 0.907 (inactive),-0.112 and -0.835,-2.32 (inactive) and -2.14 (inactive),0.0167 (inactive) and -2.56 (inactive),-1.63 and -3.66

# From PubChem BioAssay
